Values joined by “and” are separate entries in the source; they are usually repeats but may differ in a detail not shown here. Equal values may be shown once. About 5,700 (36%) of roughly 16,000 compounds were called active. About 24% were inconclusive and are not listed. The list shows a part of the results. A number with no mark means an inactive call. Calls follow the shape of the dose curve; as a rule, active = well fitted curve in the direction sought with a large enough effect; inconclusive = small, poorly fitted or top-dose-only effect, or effect the other way; inactive = no such curve, though single readings can be large or run the other way.
% is scaled to controls: 0 for no effect and ±100 for the full control effect.

Chain of Cytochrome P450 1A2 (Homo sapiens) (P05177 whole entry, looked up): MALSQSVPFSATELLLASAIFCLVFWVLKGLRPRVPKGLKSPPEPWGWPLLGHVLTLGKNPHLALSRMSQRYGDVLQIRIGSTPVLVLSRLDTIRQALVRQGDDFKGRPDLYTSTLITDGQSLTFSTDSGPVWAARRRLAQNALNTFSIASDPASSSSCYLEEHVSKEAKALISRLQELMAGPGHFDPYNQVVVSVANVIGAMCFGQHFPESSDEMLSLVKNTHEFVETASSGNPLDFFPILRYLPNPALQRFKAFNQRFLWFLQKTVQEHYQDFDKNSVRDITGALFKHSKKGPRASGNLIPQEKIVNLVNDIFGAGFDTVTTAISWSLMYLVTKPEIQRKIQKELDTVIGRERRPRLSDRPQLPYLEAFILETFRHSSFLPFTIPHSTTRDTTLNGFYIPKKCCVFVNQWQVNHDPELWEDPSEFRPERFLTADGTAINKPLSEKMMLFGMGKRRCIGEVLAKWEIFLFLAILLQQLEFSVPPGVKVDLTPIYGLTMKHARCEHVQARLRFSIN

The assay has as its target Cytochrome P450 1A2 (Homo sapiens) (UniProt P05177). Briefly: Cytochrome panel assay with activity outcomes. Particulars: recombinant CYP, pro-luciferin dealkylation, luminescence, p450-cyp1a2; series mostly up to 57.1 µM.
For `O[C@@H](c1cc([C@@]23C[C@H]4CC[C@@H]2C[C@H](C4)C3)nc2c(Cl)cc(Cl)cc12)[C@@H]1CCCCN1`, the activity, negative = inhibition is -10.5% [at 2.29 µM]. Broadly, the AC50 is the midpoint of the concentration-response curve, whichever way the signal moves. Take `NC(N)=NC[C@@H]1COC2(CCCCC2)O1`: the AC50 entry was “inactive”. In the case of `NC(=O)c1cc[n+](CC2=C(C(=O)O)N3C(=O)[C@@H](NC(=O)[C@H](c4ccccc4)S(=O)(=O)[O-])[C@@H]3SC2)cc1`, the AC50 entry is “inactive”. As to `O=c1c(-c2ccc(F)cc2)nc2cnc(N3CCOCC3)nc2n1Cc1cccs1`, the concentration at half-maximal activity (AC50) is 12.6 µM (active). For `O=C(O)CCSC1=NCCN1`, the activity, negative = inhibition was -7.93% [at 11.4 µM]. `COc1cccc(-c2cc(NCc3ccccc3OC)ncn2)c1`: the AC50 is 1.26 µM (active). Still for that read-out and setting: with `CN1CCN(c2cc(-c3ccc(N(C)C)cc3)ncn2)CC1` the figure was 2.51 µM (active). As to `Cc1cc(C)c(C#N)c(Oc2ccc(F)cc2)n1`, the AC50 was 2.51 µM (active). Same read-out and setting: the same measure for `Clc1ccc(/C=N/Nc2nnc(-c3ncc[nH]3)c3ccccc23)cc1`: 0.2 µM (active); for `Cc1ccccc1NC(=O)/C(=C/c1ccccc1)c1ccccc1`: 5.01 µM (active); for `O=C(COC(=O)c1cnccn1)NCc1ccccc1`: 22.4 µM (active). Consider `Cn1cccc1C(=O)N1CCC2(CCCN(c3cccc(-c4ccccc4)c3)C2)CC1`, for which the concentration at half-maximal activity (AC50) is 15.8 µM (active). The same measure, in the same setting: the same measure for `Cc1noc(C)c1COc1ccc(C(=O)NCC2CCCO2)cc1` (stereo not given): “inactive”. Turning to `Cc1cc(C)nc(NS(=O)(=O)c2ccc(N)cc2)n1`, the activity, negative = inhibition was -4.94% [at 25.6 µM].

Regarding `CO[C@H]1COC(=O)C/C=C\[C@H](C)[C@@H](NS(=O)(=O)c2ccc(C)cc2)COC(=O)C/C=C\[C@@H]1C`, the activity, negative = inhibition is -4.23% [at 11.4 µM] and -3.02% [at 11.4 µM]. Regarding `CCOC(=O)CCN1C(=O)[C@H]2[C@H]3[C@H](O)[C@H](O)C/C(=N/OC/C=C(\C)CCC=C(C)C)[C@H]3CC[C@@H]2C1=O`, the activity, negative = inhibition was 1.64% [at 11.4 µM].

For the molecule `CC1=C(C(=O)OCc2ccccc2)C(c2ccc(Cl)cc2)NC(=O)N1CCCCCC(=O)O` (stereo not given), the AC50 was 25.1 µM (active). Still for that read-out and setting: with `Cn1c(=O)n(C)c2cc(S(=O)(=O)O)ccc21` the entry was “inactive”; with `CCN1CNC(=S)N(c2cc(C)ccc2C)C1`, “inactive”; with `O=C(c1cnccn1)N1CCC[C@@]2(CCN(Cc3ccncc3)C2)C1`, 15.8 µM (active). For `Nc1nc(SCc2ccccc2Cl)cc(C(=O)O)n1`, the activity, negative = inhibition was 6.21% [at 2.29 µM].

Regarding `Cc1ccc(-c2nnc(-c3ccc4ccccc4c3)o2)cc1`, the AC50 was 0.631 µM (active). On to `COc1ccc(CC(=O)O/N=C(\N)Cc2ccc(OC)cc2)cc1`, for which the AC50 entry is “inactive”.

Consider `Cc1cc(-c2n[nH]c(=S)o2)c(C)n1-c1ccccc1`, for which the AC50 is 14.1 µM (active). With `c1ccc2nc(C3=NCCN3)cnc2c1`, the concentration at half-maximal activity (AC50) was 0.398 µM (active).

For `Nc1ccc(C(=O)NCC(=O)O)cc1`, the AC50 result was “inactive”. The same measure, in the same setting: with `O=c1oc(-c2ccco2)nc2c1cnn2-c1ccccc1` the figure was 2 µM (active); with `COc1ccc(NC(=O)N2CCCC3(CCN(C(=O)c4cnccn4)CC3)C2)cc1`, “inactive”; with `CS(=O)(=O)N1CCC[C@@]2(CCN(C(=O)Nc3ccccc3)C2)C1`, “inactive”.

For the molecule `O=C(O)CC/C=C\CC[C@H]1[C@@H](N2CCCCC2)[C@@H](O)C[C@@H]1OCc1ccc(-c2ccccc2)cc1`, the AC50 entry is “inactive”. Regarding `CN(C)c1ccnc(Oc2ccc(Cl)cc2)c1C#N`, the AC50 was 2.51 µM (active).

As to `CC1CCC(C(=O)O)([C@H](Br)C(=O)O)CC1` (stereo not given in full), the activity, negative = inhibition is -8.77% [at 11.4 µM]. In the case of `CO[C@@H]1CC[C@@]2(C)[C@@H](CC[C@@]3(C)[C@H]2CC=C2[C@H]4CC(C)(C)[C@H](O)[C@@H](OC(C)=O)[C@]4(CO)[C@H](O)C[C@]23C)[C@@]1(C)CO` (tested in a mixture with another compound), the AC50 result was “inactive”. As to `O=C(NNC(=O)c1ccccc1-n1cccc1)c1ccccc1`, the AC50 result was “inactive”. As to `CCN1C(=O)[C@H]2[C@H]3[C@H](O)[C@H](O)C/C(=N/OC[C@@H](O)COCc4ccco4)[C@@H]3CC[C@@H]2C1=O`, the activity, negative = inhibition is -5.56% [at 11.4 µM]. For `CCCCNc1nc(SC)nc2nc[nH]c12`, the concentration at half-maximal activity (AC50) is 0.316 µM (active). The same measure, in the same setting: with `OC(COCC1COc2ccccc2O1)CN1CCc2ccccc2C1` (stereo not given) the figure was 5.01 µM (active); with `Cc1ccc(OCC(=O)NNC(=O)C2CCN(c3ncccn3)CC2)cc1`, “inactive”. Still for that read-out and setting: with `CC(=O)NC(CCS(C)(=O)=O)C(=O)Nc1c(F)cccc1F` (stereo not given) the entry was “inactive”; with `CCNC(=O)C/C(C)=N/NC(=O)C12CC3CC(CC(C3)C1)C2`, “inactive”; with `CCc1ccc2c(c1)c(N=NC1=NC(=O)CS1)c(O)n2CC`, 1.41 µM (active). As for `CCOc1ccc(OCCOc2ncnc3ccccc23)cc1`, the AC50 was 12.6 µM (active).

Regarding `O=C1CC(=Nc2ccccc2)NN1c1ccccc1`, the AC50 was 6.31 µM (active). On to `Cc1cc2c(nc1C)CCCN2C[C@@H](O)CN1CCN(C)CC1`, for which the activity, negative = inhibition was -2.48% [at 11.4 µM].

As for `CCCCCn1c(=O)c(C(=O)c2ccccc2)nc2ccccc21`, the AC50 was 0.708 µM (active). Still for that read-out and setting: with `O=C1Nc2ccccc2C(O)(C(=O)NCc2ccc3c(c2)OCO3)N1c1ccc(Cl)c(Cl)c1` (stereo not given) the entry was “inactive”; with `CCCC(C(=O)OCCN(CC)CC)(c1ccccc1)c1ccccc1`, “inactive”; with `Cc1ccc(NC(=O)c2cc(NC(=O)CCCC(=O)O)ccc2Cl)cc1Cl`, “inactive”. Same read-out and setting: with `COc1ccc2[nH]cc(CCNc3ncncc3-c3c(C)noc3C)c2c1` the figure was 12.6 µM (active); with `COc1ccccc1OCCN1C(=O)S/C(=C\c2ccco2)C1=O`, 14.1 µM (active); with `CCN(CC)C(=O)Cn1cnc([N+](=O)[O-])n1`, “inactive”. For the molecule `CO[C@H]1COC(=O)[C@H]2CCCN2C(=O)[C@@H](C)COC(=O)C/C=C\[C@@H]1C`, the activity, negative = inhibition is -1.05% [at 11.4 µM]. For `C[N+](C)(C)CCCSc1nc2ccccc2[nH]1`, the activity, negative = inhibition was -15.1% [at 11.4 µM]. With `Nc1c(O)cccc1C(=O)C[C@@H](N)C(=O)O`, the activity, negative = inhibition was -7.38% [at 25.6 µM]. As to `N#CCCn1c(=O)c(-c2cc(F)cc(F)c2)nc2cnc(OCc3ccccc3)nc21`, the half-maximal activity concentration (AC50) was 6.31 µM (active). In the case of `CCNc1ncc2nc(-c3ccc(OC)cc3)c(=O)n(Cc3ccc(F)cc3)c2n1`, the AC50 result is “inactive”. On the same count and under the same terms, with `CCCc1cc(=O)oc2cc(OCC(=O)N3CCc4ccccc43)ccc12` the entry was “inactive”; with `c1cnc(Nc2nc(-c3ccc4ccccc4c3)cs2)nc1`, 0.224 µM (active); with `COc1ccc(-c2noc(N(C)CC(=O)Nc3cccc(C(F)(F)F)c3)n2)cc1`, 5.01 µM (active). Turning to `CCNc1ncc2nc(-c3cc(F)cc(F)c3)c(=O)n(CCOC)c2n1`, the AC50 was 3.16 µM (active).

For the molecule `Cc1cc(Br)ccc1NC(=O)CCSc1ccccc1`, the half-maximal activity concentration (AC50) was 4.47 µM (active). On to `CCOC(=O)C1=C(C)Nc2ncnn2C1c1cccnc1` (stereo not given), for which the AC50 entry is “inactive”. On the same count and under the same terms, the same measure for `CCc1nnc(NC(=O)CCC(=O)NCc2ccccc2OC)s1`: “inactive”; for `C[C@H]1NC(=O)NC1=O`: “inactive”. With `CCc1ccc(N(C(=O)c2csnn2)C(C(=O)NCc2ccccc2)c2ccco2)cc1` (stereo not given), the AC50 entry is “inactive”. On the same count and under the same terms, the same measure for `CC(C)(C)n1nnnc1C(c1cccnc1)N(Cc1ccccc1)Cc1ccco1` (stereo not given): “inactive”; for `N#Cc1sc2nc(-c3cccs3)cc(-c3ccc(Cl)cc3)c2c1N`: 1.26 µM (active). The same measure, in the same setting: with `CCOC(=O)c1cc(NC(=O)c2ccc(OC)cc2)c(=O)oc1-c1ccccc1` the entry was “inactive”. With `COC(=O)[C@@]1(Cc2ccc(F)cc2)[C@@H]2[C@@H](CC(=O)[C@H]2CC(=O)C(=O)N(C)C)CN1C(=O)c1ccccc1`, the AC50 result was “inactive”.

For `COc1ccccc1CN1CCC2(CC1)CCN(C(=O)c1cccn1C)CC2`, the AC50 entry was “inactive”. For `CCCCCC(=O)N1CC2(CC(c3cccc(NC(=O)c4ccccc4)c3)=NO2)C[C@@H]1C(N)=O` (stereo not given in full), the AC50 result is “inactive”. The same measure, in the same setting: with `Cn1c(CN2CCCC2)nc2cc(NC(=O)C3CCCCC3)ccc21` the entry was “inactive”; with `CCC1(C)CC(CCNS(=O)(=O)c2ccc(C)cc2)(c2ccc(C)cc2)CCO1` (stereo not given), “inactive”; with `CC[N+](C)(CC)CCC[n+]1c(-c2ccccc2)c2cc(N)ccc2c2ccc(N)cc21`, 12.6 µM (active). With `CCCNC(=O)OC[C@@H]1O[C@H](CCO/N=C(\C)CCC(=O)OC[C@@H]2O[C@H](c3ccccc3)C=C[C@@H]2Oc2ccc(OC)cc2)C=C[C@@H]1Oc1ccc(OC)cc1`, the activity, negative = inhibition was -2.5% [at 11.4 µM].

`CC(C)(C)C(=O)N1CCc2cc(-c3csc(N)n3)ccc21`: the half-maximal activity concentration (AC50) is 7.08 µM (active). Still for that read-out and setting: the same measure for `O=S(=O)(/N=C(/Nc1ccccn1)c1ccccc1)c1ccc(Cl)cc1`: 14.1 µM (active); for `N#Cc1ccc(-c2ccc(F)cc2)nc1Oc1ccc(Cl)c(Cl)c1`: 1 µM (active). As to `Cc1cccc(CNc2cc(-c3cccc(NS(C)(=O)=O)c3)ncn2)c1`, the half-maximal activity concentration (AC50) was 10 µM (active). Turning to `Fc1ccc(-c2ccnc3nc(N4CCOCC4)nn23)cc1`, the AC50 is 10 µM (active). Same read-out and setting: with `Cn1c(=O)c(-c2cccs2)nc2cnc(N3CCNCC3)nc21` the figure was 10 µM (active). Turning to `Cc1cccc(N(CC(=O)N2CCOCC2)S(C)(=O)=O)c1`, the AC50 entry was “inactive”.

In the case of `Oc1cc(CN2COc3ccccc32)c(O)cc1CNC1CCCCC1`, the activity, negative = inhibition is -14.2% [at 11.4 µM]. Take `COC(=O)[C@]1(C)CCC(c2ccc(C)cc2)=C(CC(=O)O)C1`: the activity, negative = inhibition is -8.38% [at 2.29 µM]. Same read-out and setting: the same measure for `CCOC(=O)N/N=C1/C[C@@H](O)[C@@H](O)[C@@H]2[C@@H]3C(=O)N(c4cccc(Oc5ccccc5)c4)C(=O)[C@H]3CC[C@@H]12`: -6.44% [at 11.4 µM]. Regarding `Cc1ccc(NC(=S)Nc2ccc(Br)cc2)cc1`, the half-maximal activity concentration (AC50) was 3.55 µM (active). The same measure, in the same setting: the same measure for `Cc1ccc(CCN2CC(C(=O)NCCN3CCOCC3)CC2=O)cc1` (stereo not given): “inactive”; for `COC(=O)c1c(NC(=O)c2ccco2)sc2c1CCC2`: 0.891 µM (active). The same measure, in the same setting: with `CC(NC(=O)OCc1ccccc1)C(=O)NCC1CCCO1` (stereo not given) the figure was 12.6 µM (active). The same measure, in the same setting: the same measure for `CCOc1cc(/C=C2\C(=O)N(Cc3ccc(C)cc3)C(C)=C2C(=O)OC)ccc1O`: 14.1 µM (active).
